Compound activity: PubChem, National Center for Advancing Translational Sciences (NCATS)
In the library only some 10% were active in any assay of this set; here they are far more common.
G9a inh: blocks human histone lysine methyltransferase G9a | Q96KQ7 | AID 504332 | Potency, µM (top dose mostly 102 µM), without a hit: at the top dose activity, negative = inhibition, hits mostly inhibitors | G9a H3K9 monomethylation, AlphaScreen, 2 h | 350,000 compounds, 8.8% hits; also: % is scaled to controls: 0 for no effect and ±100 for the full control effect; nearly all actives have a fitted effect of over 75% in size
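AlphaScreen detection with an anti-monomethyl H3K9 antibody quantified product after a 2 h room-temperature reaction containing 500 nM biotinylated H3K9 peptide, 20 µM SAM and 20 nM enzyme, which had been preincubated 15 min with compound.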
L3MBTL1 inh: inhibitors of human L3MBTL1; Q9Y468; Potency, µM (titrated, usually from 57.1 µM), for inactives: at the highest dose activity, negative = inhibition, most hits filed as inhibitors; 230,000 compounds, 0.66% hits; AlphaScreen L3MBTL1–H3K9me1 peptide binding; also: % is scaled to controls: 0 for no effect and ±100 for the full control effect; nearly all actives have a fitted effect of over 60% in size
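First, the protein-peptide complex forms for 30 min at room temperature (L3MBTL1 50 nM, biotinylated H3K9me1 peptide 75 nM). Next, compounds are pin-transferred and incubated 30 min. Finally, AlphaScreen beads are added and read after 30 min.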
JMJD2A Tudor: inhibitors of human JMJD2A Tudor domain; AID 504339; O75164; Potency, µM (titrated, usually from 114 µM), without a hit: at the highest dose activity change, negative = inhibition, actives largely listed as inhibitors; AlphaScreen JMJD2A-Tudor / H3K4me3 peptide binding; 390,000 compounds, 4.4% hits; also: % is scaled to controls: 0 for no effect and ±100 for the full control effect; nearly all actives have a fitted effect of over 50% in size
GLS inh: blocks human kidney-isoform glutaminase activity; O94925; GLS enzymatic activity, qHTS titration; Potency, µM (titrated, usually from 45.5 µM), without a hit: at the top dose activity change, negative = inhibition, usual class: inhibitors; 410,000 compounds, 0.21% hits; AID 624170; also: % is scaled to controls: 0 for no effect and ±100 for the full control effect
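Read-out is an Amplex red fluorescence increase coupled through glutamate oxidase and HRP, measured before and after 30 min room-temperature incubation. hKGA is in 45 mM KH2PO4 (pH 8.2) with 0.02% Tween-20; glutamine added as 1mM solution.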
BAZ2B block: BAZ2B (human) inhibition; AlphaScreen BAZ2B-H3K14Ac peptide displacement; Potency, µM (series often up to 114 µM), inactives show at the highest dose activity change, negative = inhibition, hits mostly inhibitors; 360,000 compounds, 4.4% hits; AID 504333; also: % is scaled to controls: 0 for no effect and ±100 for the full control effect; nearly all actives have a fitted effect of over 60% in size
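AlphaScreen displacement of biotin-H3(5-23)K14Ac peptide (50 nM final) from BAZ2B (50 nM final) in PBS pH 7.4, 0.01% Tween-20; complex preformed 30 min RT, then compounds (top 110 uM) 30 min RT, beads 20 min dark.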
HP1b chromo inh: HP1-beta chromodomain-methylated histone interaction inhibition | AID 540317 | AlphaScreen HP1-beta / biotin-H3K9me3 peptide binding | 390,000 compounds, 0.56% hits | Potency, µM (series often up to 114 µM), for inactives: at the top dose activity change, negative = inhibition, hits mostly inhibitors; also: nearly all actives have a fitted effect of over 70% in size
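Compound inhibition of the preformed complex between 50 nM HP1-beta and 50 nM biotinylated H3K9me3 peptide was read by AlphaScreen. Buffer was PBS pH 7.4 with 0.01% Tween-20. Incubations ran 30 min at room temperature, with 10 ug/mL donor/acceptor beads.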
An asterisk follows results filed as active; [ ] = another dose, or the depositor's remark. Calls follow the shape of the dose curve; as a rule, active = well fitted curve in the direction sought with a large enough effect; inconclusive = small, poorly fitted or top-dose-only effect, or another doubt; inactive = no such curve, though single readings can be large; an effect the other way counts as inactive or inconclusive. Potency is read from the fitted curve at half-maximal effect.

How did COc1cc2c(N3CCN(C(=O)Nc4ccc(OC(C)C)cc4)CC3)ncnc2cc1OCCCN1CCCCC1 do in these assays?
GLS inh: 14%

What do the screens show for `C/C(=N\O)C(C)(C)Nc1ccc(Br)cc1`?
G9a inh: -44%; L3MBTL1 inh: -3%; JMJD2A Tudor: -22%; GLS inh: 5%; BAZ2B block: 3%; HP1b chromo inh: 36%

How did c1ccc(CNc2ncncc2-c2ccoc2)cc1 do in these assays?
G9a inh: 4%[0.501 µM]

How did OCn1ncn(-c2ccccc2)c1=S do in these assays?
G9a inh: inconclusive; JMJD2A Tudor: 35µM*; GLS inh: 16%; BAZ2B block: -12%; HP1b chromo inh: 19%

What do the screens show for `COc1ccc(OCC(=O)Nc2cc(OC)ccc2N2CCCCC2)cc1`?
G9a inh: 21%; JMJD2A Tudor: -5%; GLS inh: 0%; BAZ2B block: -22%; HP1b chromo inh: 34%[57 µM]

Results for COC(=O)CN1C(=S)N(c2ccc(OC)cc2)C(=O)/C1=C/c1ccc(OC)cc1 ?
G9a inh: -11%[12.7 µM]; L3MBTL1 inh: -3%; JMJD2A Tudor: -33%; GLS inh: -13%; BAZ2B block: -35%; HP1b chromo inh: 7%

Results for Cc1ccc(-n2ncc(C(=O)NCCCN3CCCCC3)c2C2CCN(C(=O)OC(C)(C)C)CC2)cc1 ?
G9a inh: -5%[59 µM]; JMJD2A Tudor: -19%; GLS inh: 5%; BAZ2B block: 7%[57.1 µM]; HP1b chromo inh: 24%

Results for CCOC(=O)c1c(-c2ccc(C)o2)csc1NC(=S)NC(=O)c1ccccc1Br ?
G9a inh: 32µM*; L3MBTL1 inh: -5%; JMJD2A Tudor: inconclusive; GLS inh: 0%; BAZ2B block: -10%; HP1b chromo inh: inconclusive

How did Cc1ccc(NC(=O)CSc2nnc(C)c(=O)n2N)c(C)c1 do in these assays?
G9a inh: 1.8µM*; L3MBTL1 inh: inconclusive; JMJD2A Tudor: -7%; GLS inh: 9%; BAZ2B block: 50µM*; HP1b chromo inh: 15%

Results for CCCC(=O)NC(c1ccco1)c1cc(Cl)c2cccnc2c1O (stereo not given) ?
G9a inh: 18%[59 µM]; JMJD2A Tudor: -24%; GLS inh: -13%; BAZ2B block: 50µM*; HP1b chromo inh: 55%

How did Cc1ccc(-n2nc(C)c3c(C(=O)Nc4ccc(C)cc4Cl)cc(C)nc32)cc1 do in these assays?
G9a inh: 6%[59 µM]; JMJD2A Tudor: 2%; GLS inh: 13%; BAZ2B block: -8%[57.1 µM]; HP1b chromo inh: 32%

What do the screens show for `O=C(CSc1nnc(-c2ccccn2)n1Cc1ccccc1)NC1CCCC1`?
G9a inh: -30%; L3MBTL1 inh: -8%; JMJD2A Tudor: -2%; GLS inh: 18%; BAZ2B block: 89µM*; HP1b chromo inh: 27%

How did CCCCN(C(=O)c1ccc2c(c1)OCO2)c1c(N)n(CCCC)c(=O)[nH]c1=O do in these assays?
G9a inh: -25%; L3MBTL1 inh: 8%; JMJD2A Tudor: -4%; GLS inh: 10%; BAZ2B block: 3%; HP1b chromo inh: 33%

What do the screens show for `Cc1cc(C)c(-c2n[nH]c3c2C(c2ccccc2F)N(Cc2ccco2)C3=O)c(O)c1` (stereo not given)?
G9a inh: 28%[59 µM]; JMJD2A Tudor: -31%; GLS inh: 4%; BAZ2B block: inconclusive; HP1b chromo inh: 19%

What do the screens show for `c1cc2cn[nH]c2cc1NC1CCCCCC1`?
G9a inh: 4.5µM*; L3MBTL1 inh: -16%; JMJD2A Tudor: inconclusive; GLS inh: -23%; BAZ2B block: inconclusive; HP1b chromo inh: -3%

What do the screens show for `Cc1ccc(CNc2nc(C)c(C(=O)N(C)C)s2)cc1`?
G9a inh: -30%; JMJD2A Tudor: -14%; GLS inh: 22%; BAZ2B block: -32%; HP1b chromo inh: 1%
